Paper PMC4336329 (PLoS ONE, 2015)
Hit rate of the full screen: of about 310,000 compounds, about 14,000 (4.5%) showed an effect of 50% or more. The effect is printed as a negative number. The list comes from a sample in which strong results are over-represented; it also holds similar structures and randomly drawn compounds.

target: human ether-à-go-go-related gene (hERG) potassium channel (human, UniProt Q12809); assay: primary screen, population patch clamp on CHO cells stably expressing hERG; higher = less effect of the substance
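Further: peak tail current of the secondary pulse compared with the same well before compound.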

human ether-à-go-go-related gene (hERG) potassium channel, sequence (Q12809 whole entry, looked up): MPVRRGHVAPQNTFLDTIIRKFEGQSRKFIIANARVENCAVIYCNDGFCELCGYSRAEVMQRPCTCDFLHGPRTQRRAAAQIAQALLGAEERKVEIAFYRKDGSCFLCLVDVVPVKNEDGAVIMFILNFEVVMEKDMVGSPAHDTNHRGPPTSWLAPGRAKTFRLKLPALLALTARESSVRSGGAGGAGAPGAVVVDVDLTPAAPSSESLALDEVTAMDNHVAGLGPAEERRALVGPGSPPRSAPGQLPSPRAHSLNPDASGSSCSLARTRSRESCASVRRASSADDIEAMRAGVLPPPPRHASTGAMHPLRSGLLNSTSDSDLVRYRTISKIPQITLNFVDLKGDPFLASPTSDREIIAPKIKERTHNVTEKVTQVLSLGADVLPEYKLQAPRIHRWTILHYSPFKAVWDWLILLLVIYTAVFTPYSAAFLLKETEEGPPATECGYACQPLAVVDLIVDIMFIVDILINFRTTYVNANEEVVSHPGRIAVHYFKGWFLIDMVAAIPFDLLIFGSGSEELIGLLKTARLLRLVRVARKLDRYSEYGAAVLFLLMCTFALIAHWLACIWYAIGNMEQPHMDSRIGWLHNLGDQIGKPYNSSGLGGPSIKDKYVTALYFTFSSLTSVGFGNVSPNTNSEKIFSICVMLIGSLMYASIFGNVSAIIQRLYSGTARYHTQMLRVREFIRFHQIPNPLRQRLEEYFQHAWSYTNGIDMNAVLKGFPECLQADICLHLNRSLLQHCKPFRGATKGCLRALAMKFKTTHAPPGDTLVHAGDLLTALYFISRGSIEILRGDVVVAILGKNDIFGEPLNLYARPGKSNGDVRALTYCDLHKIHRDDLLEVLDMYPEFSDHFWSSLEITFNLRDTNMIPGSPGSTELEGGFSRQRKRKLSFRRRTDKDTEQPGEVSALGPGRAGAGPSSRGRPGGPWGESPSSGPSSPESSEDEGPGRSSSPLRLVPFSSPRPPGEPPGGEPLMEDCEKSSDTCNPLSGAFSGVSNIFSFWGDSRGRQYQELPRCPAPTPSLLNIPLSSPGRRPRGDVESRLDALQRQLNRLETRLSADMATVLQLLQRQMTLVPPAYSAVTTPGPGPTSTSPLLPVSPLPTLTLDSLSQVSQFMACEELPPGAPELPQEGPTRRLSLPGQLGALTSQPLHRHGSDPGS

Structure (SMILES) | hERG current change (%, negative = inhibition) at 10uM [%]
O=C(O)CCC(=O)N1CCN(Cc2ccc3c(c2)OCO3)CC1 | 11.6
COc1cccc(NC(=O)COc2ccc(C(=O)N3CCN(C)CC3)cc2)c1 | 15.8
O=C(CCN1CCN(Cc2ccccc2)CC1)Nc1ccccc1Cl | -46.2
CCC(C)NCCOCCOc1cc(C)c(Cl)c(C)c1.O=C(O)C(=O)O (stereo not shown) | -59.2
COc1cc2c(cc1NC(=O)COC(=O)CNS(=O)(=O)c1ccc(C)cc1)oc1ccccc12 | 1.63
CC(NC(=O)Nc1ccccc1)C(c1cccs1)N1CCN(C)CC1 (stereo not shown) | -17.8
COc1cccc(CN2C(=O)CCC2(C)C(=O)NC2CCCCCC2)c1 (stereo not shown) | -11.7
CC1CC(=O)C2=C(C1)Nc1ccccc1N=C2 (stereo not shown) | -4.46
CCc1ccc(CNC(=O)c2ccc(OC3CCN(C(C)=O)CC3)c(OC)c2)nc1 | 8.11
Cc1nn(-c2ccc(F)cc2)c(C)c1CN1CCN(CCC(C)C)C(CCO)C1 (stereo not shown) | -36.3
CC(C)C(NC(=O)c1ccccc1)C(=O)OCC(=O)N1CCN(c2ccccc2)CC1 (stereo not shown) | -2.47
Cl.Fc1ccccc1COc1ccc(Br)cc1CNCc1cccnc1 | -70.2
CCOCCCNC(=S)N1CCCN(c2nc3cc(C)c(C)cc3cc2C#N)CC1 | -36.4
CN(C)CCn1cnc2c1c(=O)[nH]c(=O)n2Cc1ccccc1.Cl | 27.6
Cc1ccc(C)c(OCCCCN2CCCCC2)c1.O=C(O)C(=O)O | -42.1
COc1ccc(NS(=O)(=O)c2cccc(C(=O)NCc3ccccc3CN3CCCC3)c2)cc1 | -64.4
O=C(COC(=O)C1CC2CCCC(C1)C2=O)NC(=O)c1ccc(OC(F)F)cc1 (stereo not shown) | 23.2
COc1ccc(OC)c(S(=O)(=O)N(C)CC(=O)N2CCN(c3ccccc3F)CC2)c1 | -6.63
Cc1nc(NC(=O)CN2CCCCC2)sc1C(=O)N(C)C | 1.37
CCn1c(SCC(=O)NCc2cccs2)nnc1-c1cccs1 | -20.9
Cc1ccc2nc(=O)c(NNc3ccccc3)cnc2c1 | 15.6
NC(=O)Cn1cc(C(=O)c2cccs2)c2ccccc21 | -2.95

Structure (SMILES) | hERG current change (%, negative = inhibition) at 10uM [%]
CCOC(=O)CN1C(=O)COc2ccc(Cl)cc21 | 19.2
CCOC(=O)C1CCN(C(=O)CCc2ccccc2)CC1 | 2.13
O=C(O)CCC(=O)NNC(=O)COc1cccc(Cl)c1 | 2.84
CCOC(=O)CN(C#N)c1nc(C)cc(C)n1 | -7.84
O=C(Nc1c2c(nn1-c1ccccc1)CS(=O)(=O)C2)c1ccccc1Br | -0.51
Cc1cccc(NC(=O)CSCC(=O)N2CCN(c3cccc(C(F)(F)F)c3)CC2)c1 | -21.8
CCCCCn1c(CN2CCN(c3cccc(Cl)c3)CC2)nc2c1c(=O)n(C)c(=O)n2C | -35.3
O=C(Nc1ccc[n+](CC(=O)c2cccc3ccccc23)c1)c1ccccc1.[Br-] | -58.9
CC(=O)Nc1ccc(SC[C@H](Cc2ccccc2)N2CC[C@@H](C(C)(C)C)CCC2=O)cc1 | 5.23
C=CCn1c(-c2cccnc2Cl)nc2ccccc21 | 8.48
COc1ccccc1CN(Cc1cccnc1)S(=O)(=O)c1ccc(-n2cnnn2)c(OC)c1 | -63
CSc1ncc(/C=C2/C(=O)NC(=O)N(C)C2=O)cn1 | 18.8
Cc1ccccc1NC(=O)c1ccccc1O | 9.03
CC(C)c1ccc(NC(=O)c2ccc(NS(C)(=O)=O)cc2)cc1 | 3.29
CCCN1CCC(N2CCN(c3cccc(C(F)(F)F)c3)CC2)CC1 | -75.3
C/C(=N/NS(=O)(=O)c1ccc(C)cc1)c1ccc(NC(=O)C(F)(F)F)cc1 | 10.7
Cc1ccc(-c2nc(C3CCCN(S(=O)(=O)c4ccc(C(F)(F)F)cc4)C3)no2)cc1 (stereo not shown) | 15
Cc1c(C)n(-c2ccccc2)c2ncnc(NCCN(C)C)c12 | -4.04
CC(C)[NH+]1CCC2(CC1)C(C#N)=C(N)NC([S-])=C2C#N | -4.59
Cc1ccc2nc(C)cc(N/N=C/c3ccccc3O)c2c1 | 2.38
C=CCNCCCCOc1c(Cl)cc(C)cc1Br.O=C(O)C(=O)O | -31.7
CC(=O)c1ccc(-n2c(CCC(=O)O)ccc2-c2cccs2)cc1 | -0.766

Structure (SMILES) | hERG current change (%, negative = inhibition) at 10uM [%]
C=CCn1c2ccccc2c2nnc(SCc3ccc4nonc4c3)nc21 | 0.592
CCn1c(/N=C/c2ccccc2NS(=O)(=O)c2ccc(C)cc2)nc2ccccc21 | -19.8
CCOc1ccc(C(=O)NCC(=O)Nc2ncccc2C)cc1OCC | 18
COc1ccc(C(=O)/C=C/c2cn(CC(O)CN3CCOCC3)c3ccccc23)cc1 (stereo not shown) | 3.55
N=c1sccn1CC(=O)Nc1cc(S(=O)(=O)N2CCCCC2)ccc1Cl | -62.5
N#Cc1nc(-c2ccco2)oc1N1CCN(C(c2ccccc2)c2ccccc2)CC1 | -0.82
COc1ccccc1NC(=O)Nc1nc(CC(=O)Nc2cc(F)ccc2F)cs1 | -2.13
CCOC(=O)N1CCN(S(=O)(=O)c2c[nH]c(C(=O)OC)c2)CC1 | 12
Cc1cc(C)c2c(N)c3cccc(C)c3nc2n1 | -64.7
CCOC(=O)C1CCN(C(=O)C2CCCN(S(=O)(=O)c3ccc(OC)c(Cl)c3)C2)CC1 (stereo not shown) | -67.2
S=c1[nH]nc(COc2ccccc2)n1/N=C/c1ccc(Cl)cc1 | 22.4
COc1ccc(/C(O)=C2/C(=O)C(=O)N(CCN(C)C)C2c2ccc(OC)c(OC)c2)c(C)c1 (stereo not shown) | 11
CCOCCCNC(=O)Cc1ccc(OC)c(OC)c1 | 14.1
Cc1ccccc1OCC(=O)NN1C(=O)C2C3C=CC(O3)C2C1=O (stereo not shown) | 12.3
Cc1ccc(Cn2c(Sc3nnc(C)s3)nc3c2c(=O)[nH]c(=O)n3C)cc1 | -46.8
CC(C)CCNC(=O)C1CCN(S(=O)(=O)c2ccc(-n3cnnn3)cc2)CC1 | -37.6
CN(C/C(O)=C(\C#N)c1ccccc1)C1CCCCC1 | -0.409
Cc1[nH]c2ccccc2c1CN1CCN(c2ccccn2)CC1 | -52.7
CCOc1ccccc1CN1CCN(Cc2c[nH]c3ccccc23)CC1CCO (stereo not shown) | -6.71
Cc1ccc(C(=O)N2CCN=C2SCc2ccc([N+](=O)[O-])cc2)cc1 | -70.5
CN(C)CCn1c(=N)n(CC(O)c2ccc(Cl)c(Cl)c2)c2ccccc21.Cl (stereo not shown) | -66.1
NC(=O)c1ccc(NC(=O)CSc2nnc(-c3ccc4c(c3)OCO4)o2)cc1 | 2.05

Structure (SMILES) | hERG current change (%, negative = inhibition) at 10uM [%]
COCCCNC(=O)COc1ccc(Br)cc1Cl | -7.88
CCOc1ccccc1CN1CCNC(=O)C1CC(=O)N(C)Cc1nonc1C (stereo not shown) | 8.59
Cc1ccc(NC(=O)c2c([N+](=O)[O-])c(C(C)(C)C)nn2C)c(C)c1 | 20.7
Cc1cccc(NC(=O)C2CCCN2/C=C/C(=O)C(F)(F)F)c1C (stereo not shown) | 4.61
OCC1(CCOc2ccccc2)CCN(Cc2cccn2-c2ncccn2)CC1 | -82.2
O=C(C[n+]1cccc(NC(=O)c2ccccc2)c1)c1cccc([N+](=O)[O-])c1.[Br-] | -76.3
COc1ccc(Br)cc1CN(C)CC(=O)NCCc1ccccc1.O=C(O)C(=O)O | -14.7
COc1ccc(CC(=O)Nc2c3c(nn2-c2cccc(Cl)c2)CS(=O)C3)cc1 (stereo not shown) | -37.1
Cc1ccc(OCC(=O)N(Cc2ccco2)C2CCS(=O)(=O)C2)cc1C (stereo not shown) | -38.8
Cc1ccc(S(=O)(=O)N2CCN(C(=O)CN3CCN(C)CC3)C2)cc1 | 14.1
Cc1ccccc1-c1nc(CN2CCC(C(=O)NCC3CCCO3)CC2)c(C)o1 (stereo not shown) | -54.5
CS(=O)(=O)N1N=C(c2cccs2)CC1c1ccccc1 (stereo not shown) | -11.3
Cc1nn(Cc2nnc(SCC(=O)Nc3cccc(C(F)(F)F)c3)n2C)c(C)c1[N+](=O)[O-] | -57.7
Cc1ccc(NC(=O)c2cc(S(=O)(=O)N3CCOCC3)cs2)cc1 | -8.31
O=C(CSc1nnc(NC(=O)c2ccccc2F)s1)NC1CC1 | 19.2
C=CCNC(=O)c1onc(CSc2ccc(Cl)cc2)c1C(=O)NCC=C | -36.6
O=C(NCC1CCCO1)c1cc(-c2ccc(Cl)cc2Cl)on1 (stereo not shown) | -9.68
COC(=O)C1=C(c2ccc(S(C)(=O)=O)cc2)C[C@@H]2CC[C@H]1N2C(=O)NCCNC(C)=O | 14.6
CN1CCN(C(=O)c2c(NC(=O)c3ccco3)sc3c2CCC(C(C)(C)C)C3)CC1 (stereo not shown) | -69.5
